Screens deposited in PubChem by National Center for Advancing Translational Sciences (NCATS).
FBPA Giardia inh: qHTS Assay for Inhibitors of Fructose-1,6-bisphosphate Aldolase from Giardia Lamblia; actives 0.71% (n = 290,000); AID 2451, 2010; Potency, µM (titrated, usually from 59.6 µM), usual class: inhibitors; purified Giardia FBPA; A8B2U2; also: nearly all actives have a fitted effect of over 55% in size
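40 nM FBPA preincubated 10 min at RT with compound (up to 57.5 uM final), then substrate plus GAPDH/TPI/NAD/arsenate coupling and diaphorase/resazurin added. Fluorescence read after 20 min at RT, 525/598 nm.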
RE007 growth inh: qHTS Assay for Inhibitors of the HIV-1 protein Vpr. S. pombe RE007 Vpr strain, BacTiter-Glo ATP luminescence, 24 h. actives 0.21% (n = 360,000). Potency, µM (series often up to 92.2 µM), usual class: inhibitors; active = well fitted falling curve with a large enough effect; inconclusive = small, poorly fitted or top-dose-only effect; inactive = no such curve, though single readings can be large or run the other way; also: nearly all actives have a fitted effect of over 50% in size
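Fission yeast strain RE007, carrying one chromosomally integrated HIV-1 vpr copy, was seeded at OD 0.01 in PMG+AL medium with 23 nL pinned compound. After 24 h at 30 °C and 99% humidity, viability was read by BacTiter-Glo luminescence.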
Shiga inhibitor: A qHTS for Small Molecule Inhibitors of Shiga Toxin; inhibition, % at 38.7 µM; Vero cells, Shiga toxin protein synthesis inhibition reporter; actives 9.2% (n = 290,000); in the data active = inhibition mostly above about 28%, no sharp cut-off; inactive = mostly below about 43%
TbPYK inhibitor: qHTS of Trypanosoma Brucei Inhibitors; pyruvate kinase (Trypanosoma brucei), Q57TT1; TbPYK enzyme, Kinase-Glo Plus ATP luminescence, 45 min; Potency, µM (titrated, usually from 76.8 µM), most hits filed as inhibitors; actives 0.12% (n = 410,000); also: nearly all actives have a fitted effect of over 50% in size
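Luminescence from Kinase-Glo Plus, added after a 45-minute room-temperature reaction, served as the end-point read-out. The enzyme and substrate were preincubated with compound before ADP (130 uM final) initiated turnover. Concentration-effect curves came from normalized qHTS data.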
LmPK inh: qHTS Assay for Inhibitors of Leishmania Mexicana Pyruvate Kinase (LmPK); Q27686; purified LmPK, Kinase-Glo ATP luminescence, 1 h; Potency, µM (series often up to 57.5 µM), most hits filed as inhibitors; actives 0.37% (n = 290,000)
Target sequence (Q27686 whole entry, looked up): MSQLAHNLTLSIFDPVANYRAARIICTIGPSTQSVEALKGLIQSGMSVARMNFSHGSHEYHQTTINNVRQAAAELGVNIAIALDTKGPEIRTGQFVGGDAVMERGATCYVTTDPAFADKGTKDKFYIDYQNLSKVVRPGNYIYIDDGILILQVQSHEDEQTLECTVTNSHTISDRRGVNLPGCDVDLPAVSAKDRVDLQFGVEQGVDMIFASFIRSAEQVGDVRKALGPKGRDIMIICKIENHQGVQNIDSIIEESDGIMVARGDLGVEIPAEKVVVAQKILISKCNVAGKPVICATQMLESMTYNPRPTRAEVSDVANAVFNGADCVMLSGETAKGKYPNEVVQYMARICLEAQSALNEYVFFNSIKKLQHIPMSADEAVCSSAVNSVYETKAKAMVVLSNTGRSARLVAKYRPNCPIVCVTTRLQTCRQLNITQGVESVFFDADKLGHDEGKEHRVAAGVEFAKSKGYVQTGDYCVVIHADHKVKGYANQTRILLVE
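ATP generated from ADP (0.1 mM) and PEP (0.5 mM) by 0.1 nM LmPK over 1 h at room temperature (pH 7.2 imidazole buffer) was detected by coupled luciferase luminescence. Values were normalized to uninhibited and no-enzyme wells.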
CHX counter: Cycloheximide Counterscreen for Small Molecule Inhibitors of Shiga Toxin; cell reporter, cycloheximide protein synthesis inhibition counterscreen; max response, %; actives 12% (n = 300,000); AID 2314, 2010; in the data active = max response mostly above about 13%, no sharp cut-off; inactive = mostly below about 14%; also: read at 38.3 µM for the half of the compounds with a filed dose
A number is an active result; - = inactive; ? = inconclusive; . = not tested or not shown; [ ] = another dose, or the depositor's remark. This is one part of a sample in which hits are shown more often than they occur. Unless noted, calls follow the shape of the dose curve; as a rule, active = well fitted curve in the direction sought with a large enough effect; inconclusive = small, poorly fitted or top-dose-only effect, or another doubt; inactive = no such curve, though single readings can be large; an effect the other way counts as inactive or inconclusive.

SMILES	FBPA Giardia inh	RE007 growth inh	Shiga inhibitor	TbPYK inhibitor	LmPK inh	CHX counter
COc1ccc(-c2cc(C(F)(F)F)nc(SCC(=O)NCCc3ccc(OC)c(OC)c3)n2)cc1	.	.	.	-	.	.
C/C(=N\NC(=O)c1ccc(Br)cc1)c1cccnc1	-	-	-	-	-	22
Cc1ccc(CNC(=O)c2cccc(Nc3nc4ccccc4n4nnnc34)c2)cc1	.	.	.	-	.	.
S=C(c1ccc(-c2ccccc2Cl)o1)N1CCCCC1	-	-	61.7	-	-	47.7
O=C(NNc1c2ccccc2nc2ccccc12)c1ccccc1O	-	-	-	-	-	25
O=C(Cc1ccccc1)NNC(=O)c1ccc(NC(=O)c2ccccc2)cc1	-	-	-	-	-	-
N#Cc1c(/N=C/c2ccc(-c3ccc(C(=O)O)c(Cl)c3)o2)sc2c1CCCC2	.	-	.	-	.	.
O=C(CSCCO)Nc1ccc(C23CC4CC(CC(C4)C2)C3)cc1	-	-	52.8	-	-	24.4
Cc1ccc(CCSc2ccc(C(C)C)cc2)cn1	-	-	29.8	-	-	9.2
O=C(CSc1ccc([N+](=O)[O-])cn1)Nc1ccc2c(c1)OCCO2	-	-	-	-	-	17
CCc1ccccc1NC(=O)CN1C(=O)CCc2cc(S(=O)(=O)N3CCCCC3)ccc21	.	.	.	-	.	.
Cc1ccc(CNC(=O)CSc2n[nH]c(N)n2)cc1	-	-	-	-	-	-
O=C1/C(=C/c2ccccn2)SC(=S)N1c1cccc(O)c1	-	-	38	-	-	36
Cn1cc(C=O)c2ccccc21	-	-	-	-	-	-
CC(C)(C)NC(=O)COC(=O)/C=C/c1ccccc1[N+](=O)[O-]	-	-	38	-	-	24
COc1ccccc1Nc1nc(-c2ccc(F)cc2)c2c(n1)-c1ccccc1OC2	.	.	.	-	.	.
O=C(NC(=S)NCC1CCCO1)c1ccccc1F (configuration not stated)	-	-	-	-	-	26
O=C(CCN1C(=O)/C(=C/C=C/c2ccccc2)SC1=S)Nc1cccnc1	-	-	86.1	-	-	46.9
Cc1[nH]n(-c2cccc(Cl)c2)c(=O)c1C=NCC(C)C	-	-	96	-	-	43
CCOC(=O)CNC(=O)Nc1cc(C(=O)NCc2ccccc2OC)ccc1N1CCCC1	.	.	.	-	.	.
O=C(Nc1ccc(N2CCOCC2)cc1)c1cc2c(s1)CCCC2	-	-	-	-	-	17
COc1ccc(OC)c(CNc2ncnc3c2nc2n3CCCC2)c1	.	.	.	-	.	.
Nc1c(C(=O)Nc2ccc3c(c2)OCCO3)nnn1Cc1ccc(Cl)cc1	.	-	.	-	.	.
CCCCOC(=O)c1ccc(Nc2ncnc3[nH]ncc23)cc1	.	.	.	-	.	.
CCN1CCN(C2CC(=O)NC2=O)CC1 (configuration not stated)	-	.	-	.	-	-
SMILES	FBPA Giardia inh	RE007 growth inh	Shiga inhibitor	TbPYK inhibitor	LmPK inh	CHX counter
CCn1cc(C(=O)Nc2sc(C)c(C)c2C(=O)OC)cn1	-	-	25	-	-	-
COC(=O)N1C(=O)[C@@](c2ccccc2)(C2CCCC2)N1C(=O)OC	-	-	-	-	-	17.9
Cc1nc2ncccn2c1-c1csc(NCc2ccco2)n1	?	-	-	-	-	-
Oc1ccc(-c2csc(NCc3ccco3)n2)cc1	-	-	158	-	-	44
O=c1c(-c2ccc3c(c2)OCCO3)coc2c(CN3CCOCC3)c(O)ccc12	-	-	32.9	-	-	39.1
CCOC(=O)C1CCN(c2nc(N)c3c(N)nc(SCC(=O)O)cc3c2C#N)CC1	7.06µM	-	-	-	-	-
COC(=O)c1cccc(NC(=O)CCc2ccccc2)c1	-	-	57	-	-	58
CN(C)/C=N/c1ncn(-c2ncc(C(F)(F)F)cc2Cl)n1	-	-	50.2	-	-	-
CSc1ccccc1NC(=O)c1ccc(Cl)s1	-	-	-	-	-	30
Cc1cc(C)nc(Nc2n[nH]c(-c3ccccc3Cl)n2)n1	-	-	-	-	-	-
C[C@H](N)C(=O)N[C@@H](CO)C(=O)N[C@H](C(=O)N[C@H](C(=O)N[C@H](C(=O)N[C@@H](CC(N)=O)C(=O)N[C@@H](Cc1ccc(O)cc1)C(=O)N[C@H](C(=O)O)[C@@H](C)O)[C@@H](C)O)[C@@H](C)O)[C@@H](C)O	-	.	-	.	.	-
COc1ccccc1/C=C1\SC(=S)N(CCC(=O)NCCc2ccc(O)cc2)C1=O	.	?	-	-	-	20.9
CC(=O)Cc1nsc(NC(=O)c2cccs2)n1	-[12.9 µM]	-	-	-	-	31
CCOc1ccc(NC(=O)Cn2ncc3ccccc32)cc1	-	-	74	-	-	38
Cc1ccc(NC(=O)Cc2ccc(-c3ccccc3)cc2)nc1	-	-	-	-	-	-
CCC(CC)c1nn2c(=O)cc(COc3ccc(NC(=O)c4ccc(Cl)cc4)cc3)nc2s1	.	.	.	-	.	.
O=C(CCCOc1ccccc1)N1CCCCC1	-	-	-	-	-	55
CCOC(=O)c1c(-c2ccccc2)nc2c(C)cccn12	-	14µM	-	-	-	-
Cc1cccc(NC(=O)CSc2cn(CC(=O)N3CCCCCC3)c3ccccc23)c1	.	.	.	-	.	.
COc1ccc(NC(=O)Nc2cc(C)ccc2F)cc1	-	-	-	-	?	26.2
O=[N+]([O-])c1cccc(Nc2c([N+](=O)[O-])ccc3nonc23)c1	-	-	-	-	-	-
COc1ccc(N(CC(=O)N2CCc3ccccc3C2)S(C)(=O)=O)cc1Cl	-	-	-	-	-	-
C/C(=N\NC(=O)c1cccnc1)c1cc(C)oc1C	-	-	-	-	-	-
Cc1cc(C)c2c(n1)sc1c(=O)n(CC(=O)c3ccccc3)cnc12	-	-	-	-	-	-
O=C(/C=C/c1ccco1)NCC1(c2ccccc2)CCCC1	-	-	48	-	-	105
O=C(O)Cc1sc(-c2ccccc2Cl)nc1-c1ccccc1	?	-	-	-	-	-
CN(C)S(=O)(=O)c1ccc(-c2cn3ccccc3n2)cc1	-	-	65	-	?	35
O=C(CSc1nc2ccccc2c2nc3ccccc3n12)NCc1ccco1	-	-	50.5	-	-	28.4
O=C(NC(=S)Nc1cccc(O)c1)C1CCCCC1	.	-	.	-	.	.
CCc1nnc(SCc2nc(-c3ccccc3F)oc2C)c2cc3sccc3n12	.	.	.	-	.	.
